Experimental data: PubChem BioAssay (NCI)
This is part of a sample that, as a whole, favours compounds with a hit. Of some 83,000 tested, about 20% had one in any assay.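 Step 1: grow cells in 96-well plates. Step 2: add test compound at a single concentration. Step 3: incubate 48 h. Step 4: record percent growth.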 Calls of active or inactive are those of the source. The calls were made as follows: active = growth percent below 10; inactive = the rest.

What follows are molecules tested on DU-145 prostate (assay: NCI-60 one-dose screen, 48 h (100 = growth as untreated, 0 = no growth, -100 = all killed)). Settings: 10 µM unless noted.
For `CC(=O)Nc1ccc2c(c1)c(NC(C)=O)nn2C(=O)Nc1ccc(Cc2ccccc2)cc1`, the growth was 83% (inactive).
In the case of `Cc1ccc2c(c1)O/C(=C\c1cccc(OCC(=O)c3ccccc3)c1)C2=O`, the growth is reported as 103% (inactive).
For `Nc1nc(SCc2ccccc2)c2ncn(C3CCCC3)c2n1`, the growth was 101% (inactive).
For `Cn1c2ccccc2c2c3c(c4c5ccccc5n(CCCCCC#N)c4c21)C(=O)N(O)C3=O`, the growth was 16.3% (inactive).
In the case of `CCN(CC)Cc1cc(Nc2c3ccc(Cl)cc3nc3c(C)cccc23)ccc1O`, the growth is reported as 2.09% (active).
`CS(=O)(=O)c1ccc(-c2cnc3ccc(-c4cccc(S(C)(=O)=O)c4)nn23)cc1` was tested, and the growth was 27.9% (inactive).
In the case of `COc1ccc(CCN2CCCn3c2nc2ccccc2c3=O)cc1`, the growth is reported as 16.4% (inactive).
`CC#CC#Cc1cccc(=O)o1` was tested, and the growth was 100% (inactive).
`c1ccc2c(Nc3cccc4ccccc34)cccc2c1` was tested, and the growth was 86.4% (inactive).
In the case of `c1ccc(CSc2ncnc3nc[nH]c23)nc1`, the growth is reported as 113% (inactive).
In the case of `O=C(O)c1cccnc1Br`, the growth is reported as 129% (inactive).
In the case of `COc1ccc(-c2cc(-c3cccnc3)nc3sc4c(=O)n(-c5ccc(C)cc5)cnc4c23)cc1OC`, the growth is reported as 101% (inactive).
`CNC(=O)c1cc(Oc2ccc3nc(NC(=O)Nc4ccc(CN5CCOCC5)c(C(F)(F)F)c4)sc3c2)ccn1` was tested, and the growth was 31.5% (inactive).
For `CCN(CC)CCCC(C)NCCCNc1cccc2cccnc12` (centres undefined), the growth was 106% (inactive).
In the case of `CCCCN(CCCC)Cc1c(C)[nH]c2cc(OC)ccc2c1=O`, the growth is reported as 106% (inactive).
In the case of `O=C1C[C@H](Sc2nc(-c3ccc(F)cc3)cc(C(F)(F)F)n2)[C@H]2CO[C@@H]1O2`, the growth is reported as 89.9% (inactive).
With `CCCCOc1ccc(NC(=O)n2nc(NC(C)=O)c3cc(NC(C)=O)ccc32)cc1` the growth was 94.6% (inactive).
In the case of `CSc1ncnc2c1ncn2C1CCCO1` (centres undefined), the growth is reported as 127% (inactive).
In the case of `Oc1ccccc1N=Cc1c(O)ccc2ccccc12`, the growth is reported as 82.3% (inactive).
For `Cn1c2ccccc2c2c3[nH]c(=O)[nH]c(=O)c3c3c4ccccc4n(C)c3c21`, the growth was 29.2% (inactive).
With `CCOC(=O)c1c2ncccc2n2c(=O)n(-c3ccc(Cl)cc3)nnc12` the growth was 112% (inactive).
For `O=C(COc1cccc(/C=C2/Oc3ccccc3C2=O)c1)Nc1nccs1`, the growth was 104% (inactive).
For `NS(=O)(=O)c1ccc(Nc2nc3n[nH]c(Nc4ccccc4)c3c(=O)[nH]2)cc1`, the growth was 102% (inactive).
In the case of `OCCNCCNc1c2ccccc2nc2ccccc12`, the growth is reported as 88.3% (inactive).
With `COc1ccc(OCC(=O)Nc2ccc(-c3nc4ccccc4s3)cc2C)cc1` the growth was 110% (inactive).
In the case of `CCCCNP1(NCCCC)=NP(NCCCC)(NCCCC)=NP(NCCCC)(NCCCC)=NP(NCCCC)(NCCCC)=N1`, the growth is reported as 16.5% (inactive).
For `COCCCN=C(N)c1ccc(NC(=O)c2ccc(C(=O)Nc3ccc(C(N)=NCCCOC)cc3)cc2)cc1`, the growth was 148% (inactive).
`Cn1c2ccccc2c2c3c(c4c5ccccc5[nH]c4c21)C(=O)N(N)C3=O` was tested, and the growth was 57.4% (inactive).
For `CCN(CC)Cc1cc(Nc2c3ccccc3nc3cc(Cl)ccc23)ccc1O`, the growth was -16.2% (active).
With `COc1nc2c(cc1S(=O)(=O)c1ccccc1)CCc1c-2cnn1-c1ccc(Cl)cc1` the growth was 110% (inactive).
With `CN(CC(=O)N(Cc1ccc(C2CCCCC2)cc1)c1ccc(C(=O)NO)cc1)S(=O)(=O)c1c(F)c(F)c(F)c(F)c1F` the growth was 78.3% (inactive).
With `COc1cc(-c2nc3ccccc3s2)ccc1NC(=O)COc1ccc(Cl)cc1` the growth was 82.1% (inactive).
In the case of `CSc1[nH]c2ncnc(N)c2c1C#N`, the growth is reported as 101% (inactive).
For `O=C1Nc2c(ccc(Cl)c2Cl)/C1=C/c1cc(Br)c(O)c(Br)c1`, the growth was 84.6% (inactive).
`NS(=O)(=O)N(c1cc(C(F)(F)F)cc(C(F)(F)F)c1)C1CCN(Cc2ccc(F)cc2)CC1` was tested, and the growth was 99% (inactive).
In the case of `COc1nc2c(cc1S(=O)(=O)c1ccccc1)CCc1c-2cnn1Cc1ccccc1`, the growth is reported as 83.5% (inactive).
In the case of `CN1CCN(Cc2ccc(NC(=O)c3[nH]ncc3Nc3ccnc4ccsc34)cc2)CC1`, the growth is reported as 14.7% (inactive).
`CC1(C)CC(C(=O)OCCCCCCCCCCC[P+](c2ccccc2)(c2ccccc2)c2ccccc2)C(C)(C)N1O` (centres undefined) was tested, and the growth was -85.3% (active).
`C=CC[N+]1(CC)CCN=C1CCCCCCCCCCCCCCCCC` (centres undefined) was tested, and the growth was -100% (active).
